# A number with no mark means an inactive call. Calls of active or inactive are those of the source. Rule as the data show it, unless noted: active = inhibition above about 33%; inactive = the rest.
# How the values were obtained:
# [1] = StAR promoter reporter inhibitors, counter-screen for LRH-1 inverse agonist project, cell-based, luminescence, high throughput (AID 651611; in the data active = inhibition above about 28%); conditions: StAR promoter luciferase reporter counterscreen, at 3.6 µM, hits give high values
# [2] = target: Nuclear receptor subfamily 5 group A member 2 (Homo sapiens) (UniProt O00482); experiment: NR5A2 activity suppression in reporter cells – cell-based, luminescence, confirmation (AID 651613; in the data active = inhibition above about 42%;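 also: HEK293T cells co-transfected with LRH-1 and StAR promoter luciferase reporter; 0% = vehicle wells and 100% = parental cells lacking receptor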); conditions: cell-based LRH-1 luciferase reporter, inverse agonism; at 3.6 µM; hits give high values
# Nuclear receptor subfamily 5 group A member 2 (Homo sapiens), sequence (O00482 whole entry, looked up): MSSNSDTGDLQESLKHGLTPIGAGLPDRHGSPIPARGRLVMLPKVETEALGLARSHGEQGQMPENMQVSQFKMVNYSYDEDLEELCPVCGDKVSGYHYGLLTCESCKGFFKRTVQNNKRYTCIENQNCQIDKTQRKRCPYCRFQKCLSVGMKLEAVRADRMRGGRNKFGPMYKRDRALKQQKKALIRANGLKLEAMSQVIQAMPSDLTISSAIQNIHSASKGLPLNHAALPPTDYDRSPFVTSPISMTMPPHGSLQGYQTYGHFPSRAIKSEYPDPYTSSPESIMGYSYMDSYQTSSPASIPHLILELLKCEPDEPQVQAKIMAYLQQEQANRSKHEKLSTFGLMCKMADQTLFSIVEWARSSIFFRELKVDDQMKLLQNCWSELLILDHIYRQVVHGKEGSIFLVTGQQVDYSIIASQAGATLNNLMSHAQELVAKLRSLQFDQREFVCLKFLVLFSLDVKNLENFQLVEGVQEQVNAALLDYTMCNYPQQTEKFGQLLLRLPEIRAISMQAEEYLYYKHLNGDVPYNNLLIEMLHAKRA
# [3] = target: Steroidogenic factor 1 (Homo sapiens) (UniProt Q13285); experiment: inverse agonism at SF1 nuclear receptor – cell-based, luminescence, high throughput, counter-screen for LRH-1 inverse agonist project (AID 651614; in the data active = inhibition above about 44%;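 also: cells cotransfected with StAR promoter reporter and SF1 expression vector; 0% = vehicle on cells with receptor and 100% = vehicle on cells lacking receptor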); conditions: cell-based SF1 luciferase reporter, at 3.6 µM, hits give high values
# Steroidogenic factor 1 (Homo sapiens), sequence (Q13285 whole entry, looked up, the tested form may be a part): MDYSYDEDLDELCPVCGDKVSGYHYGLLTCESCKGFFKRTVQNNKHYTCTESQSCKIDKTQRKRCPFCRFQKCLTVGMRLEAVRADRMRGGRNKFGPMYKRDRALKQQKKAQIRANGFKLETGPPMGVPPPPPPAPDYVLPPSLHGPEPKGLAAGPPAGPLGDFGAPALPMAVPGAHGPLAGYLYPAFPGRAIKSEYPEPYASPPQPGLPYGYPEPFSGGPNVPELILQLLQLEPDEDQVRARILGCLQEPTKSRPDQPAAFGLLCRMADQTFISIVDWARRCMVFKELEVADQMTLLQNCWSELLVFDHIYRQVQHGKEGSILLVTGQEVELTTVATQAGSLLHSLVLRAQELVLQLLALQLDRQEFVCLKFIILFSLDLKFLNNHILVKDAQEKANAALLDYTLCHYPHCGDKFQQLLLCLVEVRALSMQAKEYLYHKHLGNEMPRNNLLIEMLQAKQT
# [4] = compounds suppressing VP16-driven luciferase signal – cell-based, luminescence, high throughput, counter-screen for LRH-1 inverse agonist project (AID 651615); conditions: Gal4-VP16 luciferase reporter cells, at 3.6 µM, hits give high values
Structure (SMILES),inhibition [1],inhibition [2],inhibition [3],inhibition [4]
S=C(NCc1ccc(Cl)cc1)Nc1ccncc1,24.2%,80.9% (active),72.8% (active),35.1% (active)
COc1cc(OC)cc(C(=O)N[C@H](C(=O)OCC(=O)Nc2ccc3c(c2)OCO3)C(C)C)c1,14.4%,48.1% (active),45.9% (active),-4.48%
CCN(Cc1ccccc1)c1ccc(/C=N/NC(=O)c2cccc(S(=O)(=O)N3CCOCC3)c2)cc1,24.6%,66.8% (active),62.3% (active),28%
O=C(COc1ccc(Nc2ccccc2)cc1)Nc1ccncc1,19.2%,52.8% (active),51.6% (active),41.4% (active)
Cc1ccc(CNC(=O)CN2C(=O)NC3(CCCC3)C2=O)cc1,5.83%,33.5%,43.7% (active),0.14%
NS(=O)(=O)c1ccc(CCNC(=O)COc2ccc3c4c(c(=O)oc3c2)CCC4)cc1,13.4%,41.7% (active),38.2%,-15.4%
Cc1cc(Br)ccc1NC(=O)CN1C(=O)CCC1=O,7.63%,58.1% (active),72.2% (active),4.01%
COc1cc(C(=O)NC2CCN(C)CC2)ccc1Nc1ncc2c(n1)N(CCc1ccccc1)CCC(=O)N2C,63.2% (active),54.8% (active),47.4% (active),-166%
O=C1/C(=C\c2ccc(Cl)c(Cl)c2)CN(C(=O)CCN2CCOCC2)C/C1=C/c1ccc(Cl)c(Cl)c1,67.9% (active),93.2% (active),92.9% (active),79% (active)
C=CC[n+]1c(-c2ccc(Cl)cc2Cl)csc1Nc1c(C)n(C)n(-c2ccccc2)c1=O,10.3%,58.7% (active),61% (active),27.5%
O=C(NCCN1CCOCC1)c1ccc2c(c1)N(Cc1ccccc1F)C(=O)CS2,11.1%,42.4% (active),36.2%,-9.87%
O=C(Nc1cc(-c2nc3ncccc3o2)ccc1Cl)c1ccc([N+](=O)[O-])o1,15.3%,52.2% (active),53.2% (active),-25.6%
COc1ccc(CCNC(=O)CSc2nc(O)c(CCC(C)C)c(=O)[nH]2)cc1OC,2.2%,61.7% (active),50.4% (active),-12.8%
O=C(NCc1cccnc1)c1cccc2c1C(=O)N(C1CCCCC1)C2,12.8%,48.5% (active),51.5% (active),-8.24%
Cc1ccc2[nH]c(C)c(/C=C/c3cc[n+](C)cc3)c2c1,39.2% (active),77.4% (active),67.3% (active),67.8% (active)
CCn1c(=NC(=O)CCS(=O)(=O)c2ccccc2)sc2cccc(OC)c21,6.25%,108% (active),70.3% (active),69.2% (active)
C=CCNC(=S)N/N=C/c1ccc(N(CC)Cc2ccccc2)cc1,11.4%,38.4%,24.4%,6.68%
CC(=O)Oc1ccc(-c2ccc(C(=O)Nc3cccc(S(=O)(=O)N4CCOCC4)c3)cc2)cc1,25.5%,35.1%,52.1% (active),59.4% (active)
COC(=O)c1c(NC(=O)c2ccco2)sc2c1CCN(C(C)=O)C2,20%,54.4% (active),44.7% (active),-41%
O=C(NCCCc1ccccc1)c1cc([N+](=O)[O-])ccc1Cl,23.3%,71% (active),67.5% (active),-15.8%
CNc1c2cccc(C)c2nc2c(C(=O)NCCN(C)C)cccc12,80.3% (active),109% (active),98% (active),74.7% (active)
Cc1onc(-c2c(F)cccc2Cl)c1C(=O)Nc1cccc2nsnc12,8.33%,52.1% (active),49.8% (active),27.2%
CC(=O)N1CCc2c(sc(NC(=O)CCS(=O)(=O)c3ccccc3)c2C#N)C1,-5.27%,60.1% (active),55.1% (active),-11%
CCC(=O)N1CCN(c2ccc(NC(=O)c3ccc([N+](=O)[O-])o3)cc2)CC1,17.6%,78% (active),68.4% (active),-25%
O=C(Nc1nc(-c2ccccn2)cs1)c1ccc([N+](=O)[O-])o1,32% (active),69.5% (active),77.7% (active),16.4%
CCOC(=O)C(C)Oc1cccc2c(=O)n(CC(=O)Nc3ccc(OCC)cc3)ccc12 (stereo not drawn),4.74%,60.1% (active),58.8% (active),-11.2%

Structure (SMILES),inhibition [1],inhibition [2],inhibition [3],inhibition [4]
CC(O)(c1cccnc1)c1nc(-c2cccc(C#N)c2)cs1 (stereo not drawn),5.87%,53.4% (active),54% (active),7.33%
c1ccc(-c2nc(NCc3cccnc3)c3oc4ccccc4c3n2)cc1,19.2%,62.4% (active),60.6% (active),-22.9%
COc1ccc(NS(=O)(=O)c2ccc(OCC(=O)N3CCOCC3)cc2)cc1Cl,-8.5%,35.7%,34.3%,6.15%
O=C(Nc1c(Cl)ccc2nsnc12)c1ccc([N+](=O)[O-])o1,17.1%,65.1% (active),64.9% (active),-11.9%
Clc1ccccc1-c1nc(N/N=C/c2cccnc2)c2ccccc2n1,6.03%,52.3% (active),53.3% (active),-7.84%
Cc1ccc(Cn2nc(C)c(NC(=O)c3noc4c3CCCCC4)c2C)cc1,14.1%,53.6% (active),50.7% (active),-1.13%
CCOc1ccc(Br)cc1C1=NN(C(C)=O)C(c2ccc([N+](=O)[O-])s2)O1 (stereo not drawn),17.9%,66.8% (active),63.2% (active),-1.66%
Cc1ccc(SCc2ccc(C(=O)NCc3ccncc3)cc2)cc1,-0.78%,55.9% (active),53.1% (active),-0.6%
CC(Nc1ncnc2sccc12)c1ccccc1 (stereo not drawn),25.8%,64.5% (active),64.9% (active),57.7% (active)
COc1ccc(-c2sc(C(=O)c3ccc(Cl)cc3Cl)cc2CC(=O)O)cc1,17.8%,42.2% (active),38%,-5.16%
Cc1ccc(CN2CCC[C@]3(N[C@H](c4ccc(C(F)(F)F)cc4)[C@@H]4C(=O)N(Cc5ccccc5)C(=O)[C@@H]43)C2=O)cc1,-2.71%,24.8%,28.4%,22%
Cc1nn(CC(=O)Nc2ccc3c(c2)OCCO3)c(C)c1[N+](=O)[O-],11.2%,62.3% (active),51.6% (active),10.4%
COc1ccc(C2=CC(=O)OC3(CCCC3)O2)cc1,15%,60.5% (active),54.5% (active),-0.06%
CN1CCN(c2ccccc2NC(=O)c2ccc(-c3cccc([N+](=O)[O-])c3)o2)CC1,11.9%,42.9% (active),49.6% (active),2.32%
COc1ccc(C(=O)Nc2ccc(S(=O)(=O)N3CCc4ccccc43)cc2)cc1,29.2% (active),40.6%,44.5% (active),44.7% (active)
O=C(Nc1cc(Cl)ccc1-n1cncn1)c1ccc([N+](=O)[O-])s1,23.2%,68.4% (active),69.2% (active),-10.3%
CCCCSc1nc(SCC(=O)NCc2ccco2)c2c3c(sc2n1)COC(C)(CC)C3 (stereo not drawn),4.87%,53.8% (active),44.6% (active),-1.29%
O=C(CCl)Nc1ccc(N2CCCCCC2)cc1,25%,54.6% (active),51.3% (active),-8.63%
CCOc1cc(/C=N/Nc2nnc(C)n2N)ccc1O,-6%,18.2%,22.2%,2.17%
COC(=O)c1ccc(NC(=O)CN2CCC(NC(=O)c3ccccc3F)CC2)cc1,23.6%,52.3% (active),44.1% (active),-4.8%
Cc1nc2cc(N3CCCCC3)c(NC(=O)c3cccnc3)cc2c(=O)n1Cc1ccccc1,10.7%,57.6% (active),57.2% (active),-17%
COCc1cccc(-c2csc(C(C)(O)c3cccc(OC)c3)n2)c1 (stereo not drawn),-0.93%,45.2% (active),29.1%,11.7%
COCc1cc(C)n(CC(=O)Nc2ccc(N3CCOCC3)c(Cl)c2)c(=O)c1C#N,-4.28%,40.5%,40.9%,6.57%
O=C(CSc1nc2ccccc2c(=O)n1-c1ccc(Cl)c(Cl)c1)Nc1ccc2c(c1)CCC2,-1.82%,49.9% (active),37.8%,-40.9%
CC(C)=NOc1cc(NC(=O)CCl)cc([N+](=O)[O-])c1,37.5% (active),56.3% (active),56.4% (active),13%
COc1cc2c(OC(C)=O)c3c(c(-c4ccc5c(c4)OCO5)c2cc1OC)C(=O)OC3,55.8% (active),35.4%,36.2%,34.7% (active)

# From PubChem BioAssay
